HCMV inh: blocks human cytomegalovirus replication; HFF cells, HCMV-luciferase reporter, 72 h; active compounds read low; 4.5% of 410,000 active; activity change, negative = inhibition, % at 57.5 µM; AID 1259415; in the data active = activity change below about -60%; inconclusive = no clear call, values can overlap the other calls; inactive = above about -39%
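Two-dose cell screen: HFF monolayers treated with compounds and infected with luciferase-expressing HCMV at 1 PFU/cell, 72 h at 37C, then lysed for luciferase measurement.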
MARV entry inh: inhibitors of Marburg virus binding or cell entry | Marburg virus pseudotyped entry inhibition, cell reporter | Potency, µM (titrated, usually from 37.8 µM), hits mostly inhibitors | 1.8% of 300,000 active; calls by dose curve; tested in HEK293 cells
HCV inh: blocks hepatitis C virus; 3.4% of 340,000 active; AID 651820; Potency, µM (series often up to 41.8 µM), actives largely listed as inhibitors; Huh7.5.1 HCVcc-Cre infection, luciferase reporter, 44 h; active = well fitted inhibition curve with a large enough effect; inconclusive = small, poorly fitted or top-dose-only effect, or another doubt; inactive = no such curve, though single readings can be large or run the other way
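Infectious HCVcc-Cre (~0.5 moi) was added to cells just after compound, with cells seeded 4 h earlier at 1,000 per well. Luciferase activity after 44 h culture reported infection; substrate was incubated 15 min at room temperature before reading.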
LASV entry inh: inhibitors of Lassa virus binding or cell entry. Potency, µM (titrated, usually from 37.9 µM), usual class: inhibitors. 1.2% of 300,000 active. AID 540256. Lassa virus pseudotype entry inhibition, cell reporter; calls by dose curve; tested in HEK293 cells; note: nearly all actives have a fitted effect of over 50% in size
SARS PLpro yeast: inhibitors of SARS-CoV papain-like protease in yeast. Potency, µM (series often up to 32.9 µM), hits mostly activators. AID 485353. S. cerevisiae expressing SARS-CoV PLpro, growth rescue. 0.19% of 330,000 active; calls by dose curve; note: nearly all actives have a fitted effect of over 55% in size
FMDV antiviral: blocks foot and mouth disease virus; AID 1159524; 1.2% of 410,000 active; FMDV antiviral cell-based qHTS; Potency, µM (top dose mostly 57.9 µM), usual class: inhibitors; calls by dose curve; tested in HEK293T cells; note: read-out not given here; nearly all actives have a fitted effect of over 45% in size
Each line names hits and unclear results; the compound was inactive in the other large screens. Hits are enriched below; roughly 8% of the tested compounds scored in any of these assays.

COc1cc(S(=O)(=O)N2CCN(c3ccccn3)CC2)ccc1Br	none
O=C(CCC1N=C2c3ccccc3N=C(SCc3cccc(F)c3)N2C1=O)NCc1cccs1 (stereo unspecified)	FMDV antiviral inconclusive (no result: MARV entry inh, HCV inh, SARS PLpro yeast)
COc1cc(CCCN2C(=O)C(=O)NC[C@@H]2Cc2ccc(O)cc2)cc(OC)c1OC	none (no result: MARV entry inh, LASV entry inh)
O=C1CN(C(=O)COc2ccc(Cl)c(Cl)c2)c2ccccc2N1	HCMV inh -66
O=C(NC[C@@H]1CCCN2CCCC[C@H]12)c1cnn(-c2nccc(-c3ccco3)n2)c1C1CC1	none (no result: HCMV inh, MARV entry inh, HCV inh, LASV entry inh, SARS PLpro yeast)
COc1cccc(CN2CCC(C(=O)Nc3ccc(-c4cccc(C)c4)cc3)CC2)c1O	HCV inh 10µM, FMDV antiviral inconclusive (no result: MARV entry inh, LASV entry inh)
Cc1ccc(NC(=O)CNC(=O)Cn2c(C)cc3ccccc3c2=O)cc1F	none (no result: HCV inh, SARS PLpro yeast)
CC1CCC2C(=O)N(c3ccc(Cc4ccncc4)cc3)C(=O)C2C1 (stereo unspecified)	HCMV inh -75, MARV entry inh inconclusive, HCV inh inconclusive, LASV entry inh inconclusive, FMDV antiviral inconclusive
COc1ccc(-c2noc(-c3ccccc3C(=O)NCC3CCCO3)n2)cc1 (stereo unspecified)	LASV entry inh inconclusive
Cc1nn(-c2ccccc2)c(C)c1C(=O)OCc1ccc(C#N)cc1	HCV inh 12.6µM (no result: MARV entry inh, LASV entry inh)
S=C(NCc1ccncc1)Nc1cccc(Cl)c1	MARV entry inh inconclusive
CSc1nc(NCC(C)O)c2c3c(sc2n1)CN(C)CC3 (stereo unspecified)	none (no result: MARV entry inh, LASV entry inh)
Cc1ccc(N2CCN(c3ncccc3[N+](=O)[O-])CC2)c(C)c1	MARV entry inh inconclusive, HCV inh inconclusive, LASV entry inh inconclusive
COc1cc(CN(C)c2ncnc3sccc23)ccc1OC(F)F	HCMV inh inconclusive, MARV entry inh 2.8µM, HCV inh inconclusive, FMDV antiviral inconclusive
N#Cc1ccc(NC(=O)Nc2cccc(C#N)c2)cc1	HCV inh 10µM, FMDV antiviral inconclusive (no result: MARV entry inh, LASV entry inh)
CC1(C)Oc2ccc3ccc(=O)oc3c2[C@@H](O)[C@H]1O	HCV inh 3.2µM (no result: MARV entry inh, LASV entry inh)
Cc1cc(C(=O)COc2cccnc2[N+](=O)[O-])c(C)n1Cc1ccco1	MARV entry inh inconclusive, HCV inh inconclusive
N#Cc1ccc(-c2ccco2)nc1SCC(=O)c1ccc(Cl)cc1	MARV entry inh inconclusive, HCV inh 4.47µM, LASV entry inh inconclusive
CCCCn1c(-c2nonc2NC(=O)c2ccccc2Cl)nc2ccccc21	HCMV inh -77, FMDV antiviral inconclusive (no result: MARV entry inh, LASV entry inh, SARS PLpro yeast)
COc1ccc(C2c3c(-c4ccc(F)cc4)n[nH]c3C(=O)N2c2ccccc2)cc1OC (stereo unspecified)	LASV entry inh inconclusive, FMDV antiviral inconclusive (no result: HCV inh, SARS PLpro yeast)
Cc1ccc(C(=O)NCCN2CCCC2)cc1	none
O=C(N/N=C\c1ccc([N+](=O)[O-])o1)c1cncc(Br)c1	HCMV inh -83, MARV entry inh inconclusive, HCV inh 22µM, LASV entry inh inconclusive, FMDV antiviral inconclusive
CCOC(=O)N/N=C1\C[C@@H](O)[C@@H](O)[C@@H]2[C@@H]3C(=O)N(c4ccc(F)cc4F)C(=O)[C@@H]3CC[C@@H]12	none (no result: HCMV inh, HCV inh, LASV entry inh, SARS PLpro yeast, FMDV antiviral)
O=C(Nc1ccc(F)c(F)c1)c1ccc(-n2cncn2)c([N+](=O)[O-])c1	HCV inh 22µM (no result: MARV entry inh, LASV entry inh)
Cc1nn(C(=O)c2ccccc2)c(C)c1Sc1ccc(Cl)cc1	HCMV inh -74, FMDV antiviral 28µM (no result: MARV entry inh, HCV inh, SARS PLpro yeast)
COc1ccc(-c2ccc(SCC(=O)c3ccccc3)nn2)cc1OC	HCV inh inconclusive
O=Cc1c2[nH]c3ccccc3c2cc2[nH]c3ccccc3c12	none (no result: HCMV inh, MARV entry inh, HCV inh, LASV entry inh, SARS PLpro yeast)
CC(C)CNc1ncnc2c1ncn2[C@H]1CN(Cc2ccc3c(c2)OCO3)C[C@@H](CO)O1	HCMV inh -66.2 (no result: MARV entry inh, HCV inh, LASV entry inh, SARS PLpro yeast)
N#Cc1nc(-c2ccc(COc3ccc(Cl)cc3)o2)oc1N1CCCCC1	FMDV antiviral inconclusive (no result: HCV inh, SARS PLpro yeast)
CC1(C)CC2(CC(c3ccccc3F)c3cc(Cl)c(O)cc3O2)NC(=S)N1 (stereo unspecified)	HCMV inh inconclusive, MARV entry inh inconclusive, HCV inh inconclusive, LASV entry inh inconclusive, FMDV antiviral inconclusive
COc1ccc(CCn2c(=N)c(C(=O)NC3CCCC3)cc3c(=O)n4ccccc4nc32)cc1	HCMV inh -101, HCV inh inconclusive
O=c1c(Cl)c(Cl)cnn1Cc1ccc(F)cc1	HCMV inh -99, MARV entry inh inconclusive, HCV inh 8.9µM, LASV entry inh 21µM, FMDV antiviral 40µM
COc1ccc(CCn2c(C3CCCCC3)nc3c(c(=O)c4ccccc4n3C)c2=O)cc1	HCV inh 3.5µM, FMDV antiviral inconclusive (no result: MARV entry inh, LASV entry inh)
Cc1cc(C)n(-c2nc3ccccc3nc2N2CCC(C)CC2)n1	none
COc1ccc(-c2ccn(-c3cccc(F)n3)n2)cc1	MARV entry inh 10µM, LASV entry inh inconclusive
COc1ccc2nc(N(Cc3cccnc3)C(=O)c3ccco3)sc2c1	none (no result: MARV entry inh, HCV inh, SARS PLpro yeast)
COC(=O)CC=C1c2ccc(F)cc2[C@@H](OC)[C@@H]1C	LASV entry inh inconclusive (no result: HCMV inh, HCV inh, SARS PLpro yeast, FMDV antiviral)
CC(C)(C)C(=O)Nc1sc(-c2ccccc2)cc1C(=O)O	HCMV inh -64.4, MARV entry inh inconclusive, LASV entry inh inconclusive
S=C(NC1CCCC1)N1CCN(C/C=C/c2ccccc2)CC1	HCMV inh -64, MARV entry inh inconclusive, HCV inh 10µM, FMDV antiviral inconclusive
O=C(NCc1cccnc1)/C(=C/c1ccc(-c2cccc(Cl)c2)o1)S(=O)(=O)c1ccccc1	MARV entry inh inconclusive, FMDV antiviral inconclusive
OC(CN1CCCCC1)Cn1c2ccc(Cl)cc2c2cc(Cl)ccc21 (stereo unspecified)	MARV entry inh 10µM, HCV inh inconclusive, FMDV antiviral inconclusive
CN1CCc2nc(SCC(=O)Nc3ccc(OC(F)(F)F)cc3)c(C#N)c(-c3cccs3)c2C1	MARV entry inh inconclusive, HCV inh 13µM
Cc1ccc(C(=O)NNC(=O)/C=C\C(=O)O)cc1	LASV entry inh inconclusive
Cc1ccc(CN2CCCn3nc(C(=O)NCC(C)c4ccccc4)cc3C2=O)cc1 (stereo unspecified)	LASV entry inh inconclusive (no result: MARV entry inh, HCV inh, SARS PLpro yeast)
c1ccc(-c2nc(-c3ccccn3)nc(-c3ccccn3)n2)nc1	none
CC(=O)N1CCc2cc(S(=O)(=O)NC(C(=O)Nc3nc(C)cs3)C(C)C)ccc21 (stereo unspecified)	HCMV inh -61
O=c1cc(-c2cccc(O)c2)oc2ccc(O)cc12	none (no result: HCMV inh, MARV entry inh, HCV inh, LASV entry inh, SARS PLpro yeast)
O=C(N/N=C/c1cc(Br)c(Br)o1)c1cc2ccccc2o1	HCMV inh active, MARV entry inh inconclusive, LASV entry inh inconclusive
COc1ccc(NC(=O)C2(C)Cc3c(-c4ccc5c(c4)OCO5)ccnc3O2)cc1 (stereo unspecified)	HCMV inh -62 (no result: MARV entry inh, HCV inh, LASV entry inh, SARS PLpro yeast)
Cc1cc(-n2c(C)cc(C(=O)CSc3nncn3C)c2C)no1	HCV inh inconclusive
